# Assay outcomes deposited in PubChem BioAssay by National Center for Advancing Translational Sciences (NCATS).
# In the library only some 19% were active in any assay of this set; here they are far more common.
# HT1080 IDH1KD tx = toxicity to HT-1080 IDH1 knockdown cells (counter line); HT-1080 IDH1 knockdown viability, ATP luminescence, 48 h; Potency, µM (highest dose often 46.1 µM), for the others: top-dose activity, negative = toxicity, usual class: cytotoxic; hit rate 2% among 360,000;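 also: 0% = DMSO wells and -100% = cell-free medium wells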
#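 After a 2 h attachment period, IDH1KD HT-1080 cells took pin-transferred compound for 48 h at 37 °C; ATP-based luminescence after 10 min room-temperature reagent incubation reported viability.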
# DT40 TDP1 CPT = growth inhibition of DT40 Tdp1-/-;hTDP1 cells with camptothecin (screen for TDP1 inhibitors); chicken DT40 Tdp1-/-;hTDP1 cells + 20 nM CPT, ATP luminescence, 48 h; Potency, µM (doses to about 46.2 µM), for inactives: top-dose activity change, negative = growth inhibition, actives largely listed as inhibitors; hit rate 12% among 420,000; AID 686979; also: nearly all actives have a fitted effect of over 55% in size
#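 Chicken DT40 Tdp1-/- cells complemented with human TDP1, 400 cells/well, exposed to compounds plus 20 nM camptothecin for at least 48 h at 37 C; viability read as ATP content by CellTiter-Glo luminescence.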
# HT1080-NT tox = kills 2HG-producing HT-1080-NT fibrosarcoma cells | HT-1080-NT fibrosarcoma viability, CellTiter-Glo ATP luminescence, 48 h | Potency, µM (highest dose often 46.1 µM), for the others: at the top dose activity, negative = less viability, actives largely listed as cytotoxic | hit rate 1.6% among 360,000;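 also: NT is the 2HG producing partner of a matched IDH1 knockdown line; 0% = DMSO-treated cells and -100% = media-only wells without cells; nearly all actives have a fitted effect of over 55% in size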
#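 Viability of the 2HG-overproducing fibrosarcoma line after 48 hours of compound exposure at 37 degrees C was determined by luminescence with CellTiter-Glo, and concentration-effect curves were then fitted and categorized.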
# KB-3-1 tox = kills parental KB-3-1 adenocarcinoma cells | KB-3-1 viability, CellTiter-Glo ATP luminescence, 72 h | Potency, µM (highest dose often 46.1 µM), hits mostly cytotoxic | hit rate 1.4% among 400,000 | AID 1347075; also: nearly all actives have a fitted effect of over 60% in size
#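 Multi-concentration cytotoxicity screen in KB-3-1 cells grown in DMEM lacking phenol red with 10% FBS. After 72 h at 37 °C with compound, ATP-dependent luminescence was recorded.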
# DT40 TDP1 no CPT = qHTS for Inhibitors of human tyrosyl-DNA phosphodiesterase 1 (TDP1): qHTS in cells in absence of CPT | DT40 Tdp1-/- hTDP1 cells, no CPT, ATP luminescence, 48 h | Potency, µM (series often up to 46.2 µM), inactives show at the top dose activity change, negative = growth inhibition, most hits filed as inhibitors | hit rate 15% among 420,000; also: nearly all actives have a fitted effect of over 55% in size
#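 A cellular qHTS used chicken DT40 cells lacking endogenous Tdp1 but carrying stably transfected human TDP1. Compounds were applied without camptothecin, and cell growth kinetics were judged by ATP-dependent luminescence after ≥48 hr.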
# KB-V1 MDR tox = KB-V1 MDR subline cytotoxicity; Potency, µM (highest dose often 46.1 µM), hits mostly cytotoxic; KB-V1 MDR cells viability, CellTiter-Glo, 72 h; hit rate 3.4% among 400,000; also: nearly all actives have a fitted effect of over 60% in size
#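 Cytotoxicity toward P-gp-expressing KB-V1 cells was determined as loss of CellTiter-Glo luminescence after 72 h at 37 degrees C. Compounds were tested in quantitative HTS format across a concentration range, with curves fitted to normalized data.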
# * = called active by the depositor; i = inactive; ? = inconclusive; / = no result shown; [ ] = remark or other dose. Calls follow the shape of the dose curve; as a rule, active = well fitted curve in the direction sought with a large enough effect; inconclusive = small, poorly fitted or top-dose-only effect, or another doubt; inactive = no such curve, though single readings can be large; an effect the other way counts as inactive or inconclusive. Unless noted, % is scaled to controls: 0 for no effect and ±100 for the full control effect; potency is read from the fitted curve at half-maximal effect.
SMILES,HT1080 IDH1KD tx,DT40 TDP1 CPT,HT1080-NT tox,KB-3-1 tox,DT40 TDP1 no CPT,KB-V1 MDR tox
COc1ccc(C(=O)Nc2ccc(N3CCCCC3)cc2)cc1Br,4%,-6%,-2%,i,-27%,i
Cc1onc(-c2ccccc2Cl)c1C(=O)Nc1nc2ccc(S(C)(=O)=O)cc2s1,?,8.2µM*,15µM*,i,9.2µM*,i
CCCCNS(=O)(=O)c1cccc(NC(=O)[C@@H]2O[C@H](CO)[C@@H](O)[C@H]2O)c1,7%,-2%,29%,i,9%,i
COc1cccc(CN2C(=O)C3(SCC(=O)N3c3ccc(C(C)C)cc3)c3ccccc32)c1 (stereo not given),/,/,/,?,/,18µM*
O=C(Nc1ccccc1)N1CCCC2(CCN(C(=O)c3cnccn3)CC2)C1,/,12%,/,/,-11%,/
Nc1ccc2c(c1)C(=O)c1ccccc1-2,15%,3%,15%,i,-10%,i
COc1ccc(C(=O)NCc2ccc3c(c2)CCN3C(=O)c2ccc(Cl)cc2)c(OC)c1,/,18µM*,/,/,18µM*,/
CC1CCc2nc(NC(=O)Nc3ccc4c(c3)OCO4)sc2C1 (stereo not given),?,?,-20%,13µM*,?,i
CC(=O)Nc1ccc(Nc2cc(C)nc3c(-c4ccccc4)c(C)nn23)cc1,-22%,?,-8%,i,?,i
CC(=O)c1ccc(N2CCN(c3ncnc4onc(C)c34)CC2)cc1,/,4.1µM*,/,21µM*,5.8µM*,?
COc1ccc(-n2c(/C=C/c3cccc4ccccc34)nc3ccccc3c2=O)cc1OC,/,?,/,i,15µM*,?
CC(C)(C)c1ccc(C(=O)CS(=O)(=O)c2ccccc2)cc1,-8%,?,-7%,i,16µM*,i
CCc1nnc(NC(=O)CSc2ccc(-c3nc4ccc(C)cc4[nH]3)cn2)s1,4%,?,-1%,i,?,7.3µM*
C[C@H](CO)N1C[C@H](C)[C@@H](CN(C)Cc2ccncc2)Oc2c(NS(=O)(=O)c3ccccc3)cccc2C1=O,0%,-1%,8%,i,-24%,i
Cc1nn(-c2ccccc2)c(C)c1C(=O)NNC(=O)C(F)(F)F,13%,19%,22%,i,-26%,i
Cc1nc(Sc2ccccc2)c(C#N)c(C)c1[N+](=O)[O-],?,?,-28%,i,16µM*,?
O=C(Nc1ncccc1O)c1cccc(S(=O)(=O)N2CCN(c3ccc(F)cc3)CC2)c1,-3%,?,1%,i,?,?
O=C1c2ccccc2C(=O)N1CCCCN(C(=O)c1ccc(Cl)s1)c1ccc(Cl)cc1,19%,?,16%,i,21µM*,?
Cc1cc(C)c(NS(=O)(=O)c2cc(-c3onc(C)c3C)ccc2C)c(C)c1,/,13µM*,/,/,8.2µM*,/
COCCN(C(=O)c1ccco1)c1nc(-c2ccc(OC)cc2)cs1,1%,26µM*,-2%,i,16µM*,?
O=C1C(=O)N(Cc2cccnc2)C(c2cccc(Br)c2)/C1=C(/O)c1ccc2c(c1)OCO2 (stereo not given),-1%,-1%,0%,i,20%,?
COc1ccc(C(NC(=O)C2CCN(CCOc3ccc(Cl)cc3)CC2)c2cccs2)cc1 (stereo not given),?,?,21µM*,i,?,i
Cc1cc(C)cc(C(=O)NC(=S)Nc2ccc3c(c2)OCCO3)c1,10%,16µM*,-3%,i,?,4.6µM*
CCOC(=O)N1CCC(N2CCCC(CO)(Cc3ccccc3C)C2)CC1 (stereo not given),21%,-17%,0%,i,?,i
COc1ccc(NC(=O)c2c(Cl)n(C)c3ccccc23)cc1,?,8.2µM*,18µM*,2.9µM*,8.2µM*,5.8µM*
SMILES,HT1080 IDH1KD tx,DT40 TDP1 CPT,HT1080-NT tox,KB-3-1 tox,DT40 TDP1 no CPT,KB-V1 MDR tox
O=C(/C=C/c1ccco1)Nc1ccc2nc3n(c(=O)c2c1)CCCC3,-2%,?,-20%,i,-21%,i
COc1cc(/C=C/C(=O)O)ccc1OS(=O)(=O)c1c(C)cc(C)cc1C,-2%,-23%,-17%,i,1%,i
OC[C@@H]1CN(Cc2ccc(-c3ccccc3)cc2)C[C@H](n2cnc3c(NC4CC4)ncnc32)O1,?,?,-24%,i,?,i
CC(C)=NOc1cc(NC(=O)CCl)cc([N+](=O)[O-])c1,9.2µM*,3.7µM*,5.8µM*,18µM*,4.1µM*,16µM*
CN(C)c1ccc(C(=S)N2CCN(Cc3ccccc3)CC2)cc1,11%,?,-4%,i,?,?
Cc1ccccc1C(OCCN(C(C)C)C(C)C)c1ccccc1 (stereo not given),-14%,?,-15%,i,?,i
C=CCOC(=O)C1=C[C@@H](c2ccc(Br)cc2)C[C@@H](OCc2ccc(CO)cc2)O1,4%,?,-10%,i,?,i
CCC1=Nc2cc(C(=O)NCCCOC(C)C)ccc2Sc2ccccc21,-15%,?,-10%,?,?,?
O=C(CCCCCCCC(=O)N1CCCCCC1)N1CCCCCC1,1%,23µM*,0%,/,?,/
Cc1ccccc1OCc1nnc(SCc2cc(=O)c3cccc(F)c3[nH]2)n1C,/,?,/,i,?,i
CC1(C(=O)Nc2cccc3cccnc23)CCN1Cc1cccc2c1OCO2 (stereo not given),?,?,6.5µM*,?,15µM*,?
c1ccc(-c2nnc(N3CCCC3)nc2-c2ccccc2)cc1,-9%,?,0%,i,?,i
CCOc1ncccc1C(=O)Nc1cccc(S(=O)(=O)NC2=NCCC2)c1,-2%,-10%,-7%[9.24 µM],i,-4%,i
